The text below walks through data of PubChem BioAssay.

One may read the inhibition as the drop in the measured response relative to a control, in per cent.

Assay [1] can be described thus: yeast TOR pathway RPL19A-GFP modulators, primary screen, cell-based, S. cerevisiae, multiplex flow cytometry (AID 1862; in the data active = percent of DMSO control GFP below about 86%;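 also: lower values mimic rapamycin by blocking the RPL19A rise seen in DMSO cells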). To be noted: S. cerevisiae RPL19A-GFP strain, flow cytometry fluorescence, 3 h; at 10 µM; stronger effect = lower value. In general terms: In flow cytometry, cells or beads pass a laser one at a time.
Assay [2] in a line: modulators of MEP2-GFP levels in yeast, primary screen, S. cerevisiae, multiplex flow cytometry (AID 1867;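 active = GFP response, as percent of the DMSO control, above the screen-wide mean plus 3 SD, about 139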;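 also: median GFP channel fluorescence of barcode-gated MEP2-GFP cells measured by flow cytometry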). To be noted: S. cerevisiae MEP2-GFP strain, 3 h, at 10 µM, stronger effect = higher value, 100% means same as DMSO wells.
Assay [3] is described as follows: modulators of CIT2-GFP expression in yeast, primary screen, S. cerevisiae, GFP fusion, multiplex flow cytometry (AID 1870;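 active = percent response above a set limit, the screen-wide mean plus 3 SD, cut at about 130% in these data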;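 also: barcoded CIT2-GFP strain pooled with four other GFP strains with rapamycin as positive control; median GFP fluorescence per well over plate mean of DMSO wells so 100% = DMSO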). The note with it: 3 h, at 10 µM, stronger effect = higher value.
Assay [4] can be described thus: modulators of LAP4-GFP expression in yeast, primary screen, S. cerevisiae, multiplex flow cytometry (AID 1873). To be noted: 3 h, at 10 µM, stronger effect = higher value.
Assay [5] is described as follows: modulators of AGP1-GFP expression in yeast TOR pathway, primary screen, cell-based, multiplex flow cytometry, S. cerevisiae (AID 1887;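 active = GFP signal above the screen-wide mean plus 3 SD, that is over about 124.5% of the solvent control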;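 also: AGP1-GFP fusion strain of S. cerevisiae within a five-strain barcoded multiplex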). To be noted: 3 h, at 10 µM, stronger effect = higher value.
A short description of assay [6]: inhibitors of CD8+ T cell-vesicle binding, pilot screen, LFA-1/ICAM-1 modulator project, MLPCN validation set, flow cytometry (AID 2523;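 active = response below a set limit, under 55% cells CD8-positive and vesicle-bound, and CD8 cells' 90th-percentile brightness under 279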;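 as to vesicle binding response: mean PE anti-B7-1 fluorescence of CD8+ cells relative to row control; 100% = QL9-loaded vesicles with DMSO vehicle in the same plate row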). To be noted: 2C mouse CD8+ T cells, at 7 µM, stronger effect = lower value; double positive events: measured here: CD8+/vesicle+ event percentage.
For assay [7], the target named is Integrin beta-1 (Homo sapiens) + Integrin alpha-4 (Homo sapiens) (UniProt P13612+P05556). Description: inhibition of HUTS-21 binding to VLA-4, pilot screen, VLA-4 allosteric modulator project, U937 cells, HUTS-21 mAb, flow cytometry, validation set (AID 2674;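 active = inhibition above 50%, about 3 SD of the validation set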;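 also: antibody binding induced by the VLA-4 ligand LDV present at three times its Kd; 0% = LDV ligand with antibody and no compound and 100% = antibody without LDV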). To be noted: HUTS-21 LIBS mAb binding, at 6.7 µM, stronger effect = higher value, binding induced by LDV ligand.
Assay [8] can be described thus: superoxide lowering in aged yeast cells, pilot screen, validation compound set (AID 2706;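 active = superoxide response below 65% of plate, a cut near 3 SD across the whole screen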;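 also: yeast exposed to compound for one week at 30 degrees C before staining; 100% = mean of all compound wells on the same plate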). To be noted: S. cerevisiae aging, superoxide DHE fluorescence; at 10 µM; stronger effect = lower value.
Assay [9] deals with Beta-adrenergic receptor kinase 1 (Homo sapiens) (UniProt P25098). Description: GRK2 binders displacing RNA aptamer, biochemical, validation, human GRK2, bead flow cytometry (AID 488806;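 active = aptamer binding inhibition above 30%, about 3 SD of noise from non-fluorescent compounds; inactive = inhibition at or below 30%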). To be noted: bead-bound GRK2, FAM-aptamer displacement, at 10 µM, stronger effect = higher value.
For assay [10], the target named is Beta-2 adrenergic receptor (Homo sapiens) (UniProt P07550). Description: beta2AR agonists driving receptor internalization, pilot screen, cell-based, FAP fluorogen, flow cytometry, validation set (AID 504459;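 active = percent response above 42, roughly 3 SD of non-fluorescent test compounds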;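 also: agonist-driven loss of surface beta2AR via internalization measured by FAP dye flow cytometry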). To be noted: Am2.2-beta2AR cells, FAP surface receptor flow cytometry; at 10 µM; stronger effect = higher value.
Assay [11] concerns the target AP-2 complex subunit beta (Homo sapiens) (UniProt P63010). Briefly: inhibitors of arrestin peptide binding to AP2, pilot screen, biochemical, validation set, GST-AP2 beads, flow cytometry (AID 504541;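 active = inhibition above 54%, about 3 SD of non-fluorescent compounds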;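 also: AP2 carries R879A mutation and is captured from E. coli lysate; bead-bound FITC arrestin peptide fluorescence measuring arrestin peptide binding to AP2; 0% = DMSO wells and 100% = excess unlabeled arrestin peptide control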). The note with it: FITC arrestin peptide, at 10 µM, stronger effect = higher value, AP2 beta2 appendage fragment, R879A mutant.
The nature of assay [12]: yeast V-ATPase proton transport modulators, S. cerevisiae, pHLuorin, HTS validation (AID 504600; in the data active = response above about 15%;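 also: plate controls were DMSO for no effect and reference compound for full effect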). The note with it: S. cerevisiae pHLuorin cytosolic pH, at 10 µM, stronger effect = higher value.
Assay [13] concerns anti-desmoglein-3 scFv antibody binding to human DSG3. Description: inhibitors of anti-DSG3 scFv binding to DSG3, pilot screen, biochemical, validation compound set, bead-based, flow cytometry (AID 588368;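 active = binding below the plate cutoff, the plate median minus 3 SD, with a reading above zero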;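 also: signal is the median channel fluorescence of bead-bound GFP antibody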). The note with it: Protein G beads, DSG3-Fc, scFv-GFP binding, at 10 µM, stronger effect = lower value.
The nature of assay [14]: inhibitors of fungal efflux pumps CDR1, CDR2, MDR1, pilot screen, validation compound set, multiplex, phenotypic (AID 588506;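 active = efflux inhibition above 0.42, the validation set average plus 4 SD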;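 also: Nile Red retained in cells so higher fluorescence means more efflux inhibition; 0 = negative control wells and 1 = enniatin B 25 µM full block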). The note with it: S. cerevisiae pump-expressing triplex, Nile Red efflux flow cytometry; at 10 µM; stronger effect = higher value; the pumps come from Candida albicans.
The target of assay [15] is ATP-binding cassette sub-family B member 6 (Homo sapiens) (UniProt Q9NP58). Briefly: ABCB6 transporter inhibitors, pilot screen, K562-ABCB6 cells, flow cytometry, validation set (AID 588550;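 active = inhibition above the screen-wide mean plus 3 SD, about 51%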;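 also: 0% = DMSO wells and 100% = benzethonium chloride 70 µM positive control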). To be noted: K562-ABCB6 porphyrin accumulation, 1 h, at 10 µM, stronger effect = higher value.
The nature of assay [16]: promoters of myeloid differentiation in arrested cells, primary screen, cell-based, GFP/MAC1 double positive, flow cytometry, validation set (AID 588685;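 active = differentiation response of at least 50%, scaled between solvent and reference control, from cells with both markers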;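 also: compound exposure lasts four days before antibody staining and flow analysis; 0% = DMSO wells and 100% = 5 µM fulvestrant positive control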). To be noted: ER-HoxA9 marrow cells, stronger effect = higher value, normalized: vehicle 0, fulvestrant 100.

Records with an inconclusive call do not appear. Calls of active or inactive are those of the source.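 The calls were made as follows, unless noted: active = GFP signal, as percent of the solvent control, above the screen mean plus 3 SD, about 149; inconclusive = no reading because the compound's own fluorescence upset strain identification; inactive = the rest.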

Sequence of Integrin beta-1 (Homo sapiens) + Integrin alpha-4 (Homo sapiens) (P05556 whole entry, looked up): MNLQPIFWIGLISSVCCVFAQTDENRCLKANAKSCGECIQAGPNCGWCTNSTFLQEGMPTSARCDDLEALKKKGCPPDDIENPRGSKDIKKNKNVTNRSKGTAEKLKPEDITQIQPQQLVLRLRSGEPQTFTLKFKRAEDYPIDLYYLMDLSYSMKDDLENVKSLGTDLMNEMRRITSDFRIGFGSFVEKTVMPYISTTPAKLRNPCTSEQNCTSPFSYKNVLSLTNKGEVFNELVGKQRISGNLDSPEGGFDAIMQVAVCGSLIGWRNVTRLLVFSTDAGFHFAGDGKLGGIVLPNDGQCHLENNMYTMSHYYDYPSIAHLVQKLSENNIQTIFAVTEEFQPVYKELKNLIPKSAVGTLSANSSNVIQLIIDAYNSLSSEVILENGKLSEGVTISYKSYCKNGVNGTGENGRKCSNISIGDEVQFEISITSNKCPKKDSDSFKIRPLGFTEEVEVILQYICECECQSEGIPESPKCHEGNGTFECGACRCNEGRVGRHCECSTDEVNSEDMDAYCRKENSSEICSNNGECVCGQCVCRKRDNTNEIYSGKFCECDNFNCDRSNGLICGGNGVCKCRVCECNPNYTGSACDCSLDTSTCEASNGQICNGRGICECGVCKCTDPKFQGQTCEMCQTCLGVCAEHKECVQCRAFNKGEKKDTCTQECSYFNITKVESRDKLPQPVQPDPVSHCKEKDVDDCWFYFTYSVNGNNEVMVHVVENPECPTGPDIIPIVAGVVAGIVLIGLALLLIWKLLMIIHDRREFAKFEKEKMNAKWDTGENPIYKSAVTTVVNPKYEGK
Sequence of Integrin beta-1 (Homo sapiens) + Integrin alpha-4 (Homo sapiens) (P13612 whole entry, looked up): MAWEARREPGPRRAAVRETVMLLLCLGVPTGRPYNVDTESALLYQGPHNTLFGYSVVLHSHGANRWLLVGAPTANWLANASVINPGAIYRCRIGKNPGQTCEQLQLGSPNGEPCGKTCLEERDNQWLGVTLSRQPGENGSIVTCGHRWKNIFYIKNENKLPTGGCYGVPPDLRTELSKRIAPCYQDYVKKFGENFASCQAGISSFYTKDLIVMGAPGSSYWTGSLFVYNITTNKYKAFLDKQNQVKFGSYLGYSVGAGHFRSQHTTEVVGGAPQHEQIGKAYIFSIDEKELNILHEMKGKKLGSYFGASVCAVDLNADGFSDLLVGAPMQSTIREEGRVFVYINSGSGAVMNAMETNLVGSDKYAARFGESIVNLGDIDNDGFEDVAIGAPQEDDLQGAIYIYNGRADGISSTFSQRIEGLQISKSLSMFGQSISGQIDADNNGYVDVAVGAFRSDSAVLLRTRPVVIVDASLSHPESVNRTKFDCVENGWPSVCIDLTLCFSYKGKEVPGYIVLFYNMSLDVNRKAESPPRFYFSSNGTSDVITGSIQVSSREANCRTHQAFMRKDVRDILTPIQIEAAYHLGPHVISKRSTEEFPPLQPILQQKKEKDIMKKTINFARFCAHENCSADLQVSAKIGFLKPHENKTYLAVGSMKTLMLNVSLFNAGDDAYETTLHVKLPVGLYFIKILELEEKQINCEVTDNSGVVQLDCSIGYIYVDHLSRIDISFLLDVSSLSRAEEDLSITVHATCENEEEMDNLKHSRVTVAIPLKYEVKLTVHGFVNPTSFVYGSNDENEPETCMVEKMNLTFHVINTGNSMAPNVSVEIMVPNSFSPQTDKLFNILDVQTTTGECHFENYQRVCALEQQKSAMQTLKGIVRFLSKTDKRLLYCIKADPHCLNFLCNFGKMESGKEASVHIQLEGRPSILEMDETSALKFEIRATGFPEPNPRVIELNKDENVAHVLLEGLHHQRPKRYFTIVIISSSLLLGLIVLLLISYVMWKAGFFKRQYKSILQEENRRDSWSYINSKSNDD
Sequence of ATP-binding cassette sub-family B member 6 (Homo sapiens) (Q9NP58 whole entry, looked up): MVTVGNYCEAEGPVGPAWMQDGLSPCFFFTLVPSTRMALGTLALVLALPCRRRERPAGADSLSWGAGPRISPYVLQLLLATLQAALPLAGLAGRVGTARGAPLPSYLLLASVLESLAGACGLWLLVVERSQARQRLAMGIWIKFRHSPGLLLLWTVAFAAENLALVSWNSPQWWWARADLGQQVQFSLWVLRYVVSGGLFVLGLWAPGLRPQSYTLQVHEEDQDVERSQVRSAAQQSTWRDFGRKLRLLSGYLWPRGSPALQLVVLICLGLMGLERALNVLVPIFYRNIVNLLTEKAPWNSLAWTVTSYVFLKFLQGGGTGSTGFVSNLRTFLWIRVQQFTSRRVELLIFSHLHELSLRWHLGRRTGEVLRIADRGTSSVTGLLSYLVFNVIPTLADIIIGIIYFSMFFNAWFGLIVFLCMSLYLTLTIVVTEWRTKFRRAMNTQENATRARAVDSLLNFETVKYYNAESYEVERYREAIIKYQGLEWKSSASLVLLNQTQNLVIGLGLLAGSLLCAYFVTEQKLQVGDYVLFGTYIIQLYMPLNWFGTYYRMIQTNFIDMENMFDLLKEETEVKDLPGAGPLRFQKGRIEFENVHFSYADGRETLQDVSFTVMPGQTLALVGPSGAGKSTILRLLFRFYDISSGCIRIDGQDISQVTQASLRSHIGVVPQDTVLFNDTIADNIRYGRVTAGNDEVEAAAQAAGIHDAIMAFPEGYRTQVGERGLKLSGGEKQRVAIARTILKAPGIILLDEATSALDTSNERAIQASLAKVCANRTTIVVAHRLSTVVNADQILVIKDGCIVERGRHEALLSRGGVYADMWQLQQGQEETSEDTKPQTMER
Sequence of Beta-2 adrenergic receptor (Homo sapiens) (P07550 whole entry, looked up): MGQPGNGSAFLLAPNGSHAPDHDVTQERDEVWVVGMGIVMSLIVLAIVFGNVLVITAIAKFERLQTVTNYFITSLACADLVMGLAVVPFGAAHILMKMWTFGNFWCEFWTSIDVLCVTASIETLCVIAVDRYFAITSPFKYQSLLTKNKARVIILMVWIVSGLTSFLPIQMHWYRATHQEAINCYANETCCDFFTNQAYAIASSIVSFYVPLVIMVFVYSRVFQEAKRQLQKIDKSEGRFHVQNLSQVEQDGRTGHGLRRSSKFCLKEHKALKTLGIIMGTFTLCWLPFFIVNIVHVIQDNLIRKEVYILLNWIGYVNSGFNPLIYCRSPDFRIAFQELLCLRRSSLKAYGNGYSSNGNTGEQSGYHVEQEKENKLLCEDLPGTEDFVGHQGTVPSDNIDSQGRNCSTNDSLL
Sequence of Beta-adrenergic receptor kinase 1 (Homo sapiens) (P25098 whole entry, looked up): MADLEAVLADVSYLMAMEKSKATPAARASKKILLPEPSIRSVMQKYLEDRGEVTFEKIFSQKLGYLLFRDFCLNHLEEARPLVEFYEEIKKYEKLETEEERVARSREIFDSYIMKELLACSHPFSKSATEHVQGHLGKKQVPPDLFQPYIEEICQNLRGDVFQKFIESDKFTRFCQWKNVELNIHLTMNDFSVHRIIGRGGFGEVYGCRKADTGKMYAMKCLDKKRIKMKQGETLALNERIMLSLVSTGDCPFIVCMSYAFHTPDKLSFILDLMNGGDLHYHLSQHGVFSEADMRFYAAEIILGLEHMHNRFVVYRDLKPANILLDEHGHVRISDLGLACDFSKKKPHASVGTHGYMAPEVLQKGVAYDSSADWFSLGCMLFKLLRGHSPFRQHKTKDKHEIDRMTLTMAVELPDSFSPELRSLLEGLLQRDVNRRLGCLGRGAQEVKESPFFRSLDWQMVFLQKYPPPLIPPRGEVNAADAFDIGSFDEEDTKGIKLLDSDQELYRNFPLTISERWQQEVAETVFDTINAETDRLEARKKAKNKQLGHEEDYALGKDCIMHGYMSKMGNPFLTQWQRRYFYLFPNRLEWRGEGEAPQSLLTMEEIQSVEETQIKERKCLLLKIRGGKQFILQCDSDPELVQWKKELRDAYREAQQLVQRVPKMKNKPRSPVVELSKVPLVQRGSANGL
Sequence of AP-2 complex subunit beta (Homo sapiens) (P63010 whole entry, looked up, the tested form may be a part, one chain of several): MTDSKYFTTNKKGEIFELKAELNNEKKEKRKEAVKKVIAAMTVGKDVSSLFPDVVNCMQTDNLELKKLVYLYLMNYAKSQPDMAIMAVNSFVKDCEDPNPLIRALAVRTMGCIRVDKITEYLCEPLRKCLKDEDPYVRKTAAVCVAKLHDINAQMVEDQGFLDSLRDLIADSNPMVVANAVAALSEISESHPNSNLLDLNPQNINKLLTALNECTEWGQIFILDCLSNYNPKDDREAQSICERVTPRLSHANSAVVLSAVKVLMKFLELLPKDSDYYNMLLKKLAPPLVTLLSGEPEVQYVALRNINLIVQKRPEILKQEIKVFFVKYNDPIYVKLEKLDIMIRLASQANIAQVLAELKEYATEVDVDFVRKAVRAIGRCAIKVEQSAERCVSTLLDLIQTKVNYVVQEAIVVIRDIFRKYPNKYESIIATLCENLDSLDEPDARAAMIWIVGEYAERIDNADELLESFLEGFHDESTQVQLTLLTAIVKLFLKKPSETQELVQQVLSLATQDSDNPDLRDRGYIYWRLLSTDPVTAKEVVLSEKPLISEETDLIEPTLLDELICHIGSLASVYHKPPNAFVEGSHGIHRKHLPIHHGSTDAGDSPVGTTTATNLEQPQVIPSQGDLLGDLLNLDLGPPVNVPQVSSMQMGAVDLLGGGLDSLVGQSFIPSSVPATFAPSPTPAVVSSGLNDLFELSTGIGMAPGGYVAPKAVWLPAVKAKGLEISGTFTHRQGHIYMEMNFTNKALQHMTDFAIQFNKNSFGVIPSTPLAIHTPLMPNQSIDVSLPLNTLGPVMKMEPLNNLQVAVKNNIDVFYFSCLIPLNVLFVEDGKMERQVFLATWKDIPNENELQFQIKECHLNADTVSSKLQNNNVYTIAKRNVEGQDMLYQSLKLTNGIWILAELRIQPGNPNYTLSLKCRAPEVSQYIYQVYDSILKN

For `O=c1[nH]c(=O)n(C2CCCO2)cc1F` (configuration not stated), the percent of DMSO control GFP in assay [1] is 93.5% (inactive). The GFP response vs DMSO was 117% (inactive) in assay [2] and 81.4% (inactive) in [4]. Also, the percent response of DMSO control in assay [3] was 97.9% (inactive). In addition, the GFP response, % of DMSO in assay [5] was 95.6% (inactive). Moreover, the double positive events in assay [6] turned out to be 60.9%. The vesicle binding response in assay [6] was 137% (inactive). In addition, the figures for the inhibition in [7], in assay [11] and in assay [15] were -17.8% (inactive), -10.2% (inactive) and 14% (inactive), respectively. The superoxide response (% of plate) in assay [8] was 96.1% (inactive). Further, in assay [9], the aptamer binding inhibition was 7% (inactive). Further, the response was -4.34% (inactive) in [10] and 6.89% (inactive) in assay [12]. Further, the binding (% of control) in [13] is 110% (inactive). Further, in assay [14], the efflux inhibition (fraction of control) was 0.09 (inactive). Besides, the differentiation response in assay [16] is 35.2% (inactive).
As for `CN1[C@@H]2CC[C@H]1CC(OC(=O)C(CO)c1ccccc1)C2` (some centres not stated), the percent of DMSO control GFP in [1] is 99.6% (inactive). Besides, the GFP response vs DMSO was 97.7% (inactive) in [2] and 86.1% (inactive) in assay [4]. Besides, in assay [3], the percent response of DMSO control is 103% (inactive). For the same compound, the GFP response, % of DMSO in [5] is 98% (inactive). In assay [6], this compound came in with a double positive events of 61.1%. For the same compound, the vesicle binding response in assay [6] was 163% (inactive). The inhibition in assay [7] is 8.29% (inactive); in assay [11] it was -4.27% (inactive); in assay [15] it was 7% (inactive). For the same compound, the superoxide response (% of plate) in assay [8] was 113% (inactive). The aptamer binding inhibition in assay [9] is 25% (inactive). Also, the response in assay [10] was -0.25% (inactive); in assay [12], 3.64% (inactive). In addition, the binding (% of control) in [13] is 101% (inactive). Moreover, the efflux inhibition (fraction of control) in [14] was -0.205 (inactive). Besides, in assay [16], the differentiation response was -13.3% (inactive).
Take `CC/C(=C(\c1ccc(O)cc1)c1ccc(OCCN(C)C)cc1)c1ccccc1`: the percent of DMSO control GFP in assay [1] is 107% (inactive). In addition, the figures for the GFP response vs DMSO in [2] and in assay [4] were 108% (inactive) and 99.1% (inactive), respectively. Besides, the percent response of DMSO control in assay [3] was 109% (inactive). Besides, the GFP response, % of DMSO in assay [5] was 114% (inactive). This compound also registered a double positive events in [6] of 62.9%. Moreover, in [6], the vesicle binding response is 157% (inactive). Besides, the values for the inhibition in assay [7], in assay [11] and in assay [15] were 15% (inactive), 42.2% (inactive) and 21% (inactive), respectively. Further, the superoxide response (% of plate) in assay [8] is 97.5% (inactive). Besides, the aptamer binding inhibition in [9] is -6% (inactive). The response in assay [10] is 38.5% (inactive); in assay [12], -1.39% (inactive). The binding (% of control) in assay [13] was 112% (inactive). For the same compound, the efflux inhibition (fraction of control) in assay [14] is 0.29 (inactive). In addition, the differentiation response in assay [16] was -3.11% (inactive).
`CO[C@@]1(NC(=O)Cc2cccs2)C(=O)N2C(C(=O)O)=C(COC(N)=O)CS[C@@H]21`: in [1], the percent of DMSO control GFP was 91.5% (inactive). The GFP response vs DMSO in assay [2] was 130% (inactive); in assay [4] it was 83.6% (inactive). In addition, the percent response of DMSO control in assay [3] is 111% (inactive). Further, in [5], the GFP response, % of DMSO was 119% (inactive). Besides, the double positive events in [6] is 64.1%. Also, in assay [6], the vesicle binding response is 191% (inactive). Also, the inhibition was -18.8% (inactive) in assay [7], 1.97% (inactive) in assay [11] and 14% (inactive) in [15]. The superoxide response (% of plate) in assay [8] was 112% (inactive). The aptamer binding inhibition in assay [9] is 9% (inactive). For the same compound, the response in assay [10] is -3.96% (inactive); in [12], -0.45% (inactive). The binding (% of control) in assay [13] was 93.6% (inactive). The efflux inhibition (fraction of control) in assay [14] was 0.16 (inactive). The differentiation response in assay [16] was -7.37% (inactive).
For the compound `CC1(C)C(C=C(Cl)Cl)C1C(=O)N1CCN(Cc2ccccc2)CC1` (configuration not stated), the percent of DMSO control GFP in [1] is 103% (inactive). The GFP response vs DMSO in [2] is 99.3% (inactive); in assay [4] it was 89.4% (inactive). In assay [3], the percent response of DMSO control is 104% (inactive). The GFP response, % of DMSO in [5] is 103% (inactive). This compound also yielded a double positive events in [6] of 66.3%. In addition, the vesicle binding response in assay [6] was 329% (inactive). In addition, the figures for the inhibition in assay [7], in assay [11] and in [15] were -6.68% (inactive), 5.16% (inactive) and 13% (inactive), respectively. Besides, in assay [8], the superoxide response (% of plate) was 102% (inactive). Besides, the aptamer binding inhibition in assay [9] was 3% (inactive). The response in [10] is -1.88% (inactive); in [12] it was -5.4% (inactive). Further, in [13], the binding (% of control) is 93.5% (inactive). Also, the efflux inhibition (fraction of control) in [14] was -0.01 (inactive). Further, the differentiation response in [16] is -9.53% (inactive).
`CC1(C)CC(CNCCC(c2ccc(F)cc2)c2ccco2)CCO1` (configuration not stated): the percent of DMSO control GFP in assay [1] was 96.1% (inactive). Moreover, the GFP response vs DMSO in assay [2] was 110% (inactive); in assay [4], 82.5% (inactive). Moreover, the percent response of DMSO control in [3] is 106% (inactive). The GFP response, % of DMSO in assay [5] is 103% (inactive). Moreover, the double positive events in assay [6] came to 93.3%. In [6], the vesicle binding response is 272% (inactive). Besides, the values for the inhibition in assay [7], in assay [11] and in assay [15] were 3.55% (inactive), 0.76% (inactive) and 11% (inactive), respectively. Also, the superoxide response (% of plate) in assay [8] was 87.8% (inactive). Moreover, in [9], the aptamer binding inhibition was 3% (inactive). For the same compound, the figures for the response in assay [10] and in assay [12] were 4.87% (inactive) and 5.44% (inactive), respectively. In assay [13], the binding (% of control) was 104% (inactive). Besides, the efflux inhibition (fraction of control) in [14] is 0.12 (inactive). Also, the differentiation response in assay [16] was -4.09% (inactive).
